# Source: PubChem BioAssay (National Center for Advancing Translational Sciences (NCATS))
# Rab9 prom act – activators of Rab9 promoter. Huh7 Rab9 promoter-luciferase reporter, luminescence, 24 h. Potency, µM (doses to about 9.22 µM), inactives show top-dose activation, negative = inhibition, usual class: activators. actives 2.8% (n = 320,000); note: % of control where 0% means no effect; nearly all actives have a fitted effect of over 60% in size
#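 Rab9 promoter-driven luciferase in stably transfected Huh7 cells; 1500 cells/well rested 2 h, exposed to compound in DMSO for 24 h at 37 °C, 5% CO2. Luminescence read 10 min after adding luciferase reagent at ambient temperature.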
# FLuc modulator – inhibits or activates purified firefly luciferase, miR-21 counter-screen; P08659; purified FLuc, Km substrates, luminescence inhibition; actives 6.9% (n = 360,000); Potency, µM (series often up to 57.5 µM), for the others: at the highest dose activity change, negative = inhibition, hits mostly inhibitors;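 note: plate controls were vehicle for no effect and reference inhibitor for full effect; nearly all actives have a fitted effect of over 55% in size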
# Target sequence (P08659 whole entry, looked up): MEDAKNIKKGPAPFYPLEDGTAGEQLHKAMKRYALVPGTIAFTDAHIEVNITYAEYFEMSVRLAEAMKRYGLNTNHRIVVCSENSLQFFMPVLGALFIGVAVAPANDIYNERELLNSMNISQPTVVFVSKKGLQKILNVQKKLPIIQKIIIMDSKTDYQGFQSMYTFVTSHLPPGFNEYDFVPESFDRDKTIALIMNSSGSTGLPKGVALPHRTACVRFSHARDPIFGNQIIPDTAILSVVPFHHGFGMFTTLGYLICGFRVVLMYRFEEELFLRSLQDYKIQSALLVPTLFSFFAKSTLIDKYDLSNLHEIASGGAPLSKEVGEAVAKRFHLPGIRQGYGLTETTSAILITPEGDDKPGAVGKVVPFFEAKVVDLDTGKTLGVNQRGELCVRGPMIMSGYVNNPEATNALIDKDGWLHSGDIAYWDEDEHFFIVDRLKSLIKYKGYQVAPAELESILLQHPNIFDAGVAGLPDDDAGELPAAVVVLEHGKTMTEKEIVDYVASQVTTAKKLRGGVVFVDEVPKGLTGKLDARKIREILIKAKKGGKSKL
#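 Purified P. pyralis luciferase, 10 nM final, with Km-level 10 uM D-luciferin and 10 uM ATP in 50 mM Tris acetate pH 7.5, 10 mM Mg acetate, 0.01% Tween-20, 0.05% BSA; 6-point qHTS titration about 60 µM downward; luminescence read.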
# NPC1 prom act – activates the NPC1 promoter; Huh7 NPC1 promoter luciferase reporter, 24 h; Potency, µM (series often up to 9.22 µM), for the others: at the highest dose activation, usual class: activators; actives 2.4% (n = 320,000); AID 485313; note: % of control where 0% means no effect; nearly all actives have a fitted effect of over 60% in size
#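 Luciferase expression driven by the NPC1 promoter was measured in stably transfected Huh7 cells after a 24 h compound incubation, using a luciferase reagent and a luminescence read.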
# ELG1 repair inh – ELG1-dependent DNA repair inhibition; HEK293T ELG1-luciferase reporter, luminescence, 16 h; DNA damage induced by 5-fluorouridine; Potency, µM (doses to about 46.1 µM), without a hit: at the top dose activity change, negative = inhibition, usual class: inhibitors; actives 2.3% (n = 330,000); AID 504467; note: % is set by controls: 0 for no effect and ±100 for the full control effect; nearly all actives have a fitted effect of over 55% in size
#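 Step one: seed 2,000 cells per well. Step two: pin-transfer compound or DMSO alongside 5-fluorouridine. Step three: incubate 16 hr, 37 °C, 5% CO2. Step four: add ONE-Glo, wait 30 min, read luminescence.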
# ELG1 genotoxic – genotoxicity induction in ELG1-luciferase HEK293T cells; HEK293T ELG1-luciferase reporter, luminescence, 16 h; Potency, µM (highest dose often 46 µM), without a hit: at the highest dose activity change, positive = activation, hits mostly activators; actives 1.3% (n = 330,000); AID 504466; note: % of control where 0% means no effect; nearly all actives have a fitted effect of over 60% in size
#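 Genotoxicity was scored as increased ELG1-luciferase reporter signal, measured by ONE-Glo luminescence (30 min, room temperature). Compound or vehicle exposure of the HEK293T reporter cells lasted 16 hr at 37°C.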
# SMN2 splice enh – SMN2 splice variant enhancement; Potency, µM (top dose mostly 46.1 µM), without a hit: at the highest dose activity change, positive = activation, actives largely listed as activators; HEK293 SMN2-luciferase splicing reporter, luminescence, 30-36 h; actives 2.8% (n = 210,000); note: % of control where 0% means no effect; nearly all actives have a fitted effect of over 55% in size
#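 HEK293 cells carry an SMN2 minigene-luciferase reporter in which exon 7 inclusion puts luciferase in frame. Cells were seeded at 2000 cells/well, attached for 10-12 hours, then exposed to compounds for 30-36 hours at 37C before ONE-Glo luminescence.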
# The depositor's hits bear a star; ? = inconclusive; nt = not tested or not shown. Rows were chosen to be rich in hits. Some 9.2% of all compounds tested hit in one or more screens of this group. Calls come from the whole dose curve; as a rule, active = well fitted curve in the direction sought with a large enough effect; inconclusive = small, poorly fitted or top-dose-only effect, or another doubt; inactive = no such curve, though single readings can be large; an effect the other way counts as inactive or inconclusive. Potency is the fitted concentration of half-maximal effect.
SMILES,Rab9 prom act,FLuc modulator,NPC1 prom act,ELG1 repair inh,ELG1 genotoxic,SMN2 splice enh
CC1CCN(c2nc3c(c(=O)n(C)c(=O)n3C)n2CCSc2ncccn2)CC1,2.2%,4.3%,-1.0%,0.7%,2.7%,-12.6%
COc1ccc(N2CC(NC(=O)/C=C\c3ccc(OC)c(OC)c3)CC2=O)cc1 (stereo unspecified),nt,-8.1%,nt,nt,nt,nt
CN=C1S/C(=C\c2ccc(SC)cc2)C(=O)N1C,17.5%,12µM*,?,?,10.3µM*,nt
COC(=O)c1ccc(Cl)c(NC(=O)c2ccc(-c3ccccc3)cc2)c1,-2.7%,-0.1%,-4.1%,19.5%,11.0%,-15.5%
CCOc1ccc(/C=C2\SC(=S)N(CCCC(=O)NCCCN3CCOCC3)C2=O)cc1,-37.2%,9.53µM*,-33.5%,7.7%,-15.6%,nt
c1ccc(-c2nc3c4ccccc4ccn3c2CN2CCOCC2)cc1,11.9%,4.78µM*,-2.7%,?,?,nt
Clc1ccccc1Cc1cn2cc(-c3ccccc3)nc2s1,nt,0.169µM*,nt,nt,nt,2.51µM*
O=C(NN1CCOCC1)c1cn(-c2ccccc2)nc1-c1cccs1,1.1%,21.3µM*,0.5%,?,1.0%,nt
CCOc1ccc(N/C=C/C(=O)c2ccc(OC)cc2)cc1,?,1.2µM*,?,?,8.6%,nt
Cc1ccc(NS(=O)(=O)c2ccc3c(c2)N(C)C(=O)CC(=O)N3C)cc1Cl,nt,-9.0%,nt,nt,nt,nt
O=C(N/N=C/c1cccs1)c1cc(-c2ccc3ccccc3c2)n[nH]1,-9.1%,-16.5%,6.9%,-20.5%,-0.3%,-0.8%
COc1cc(OC)cc(C(=O)Nc2ccc3nc4n(c(=O)c3c2)CCCC4)c1,?,?,2.82µM*,?,?,nt
CCN1CCN(Cc2ccc(NC(=O)Nc3ccccc3Cl)cc2)CC1,3.55µM*,6.75µM*,3.98µM*,?,18.4µM*,?
Cc1cc(C(=O)Nc2ccc3c(c2)OCCO3)ccc1[N+](=O)[O-],?,0.757µM*,0.708µM*,?,0.517µM*,nt
CC(=O)Nc1ccc2c(c1)OCO2,0.6%,-2.2%,-3.2%,5.7%,-0.7%,5.8%
O=C(CNc1cccc(F)c1)N1CCc2ccccc2C1,4.47µM*,13.5µM*,3.16µM*,?,?,nt
Cc1cccc(NC(=S)Nc2cccc3ccccc23)c1,4.0%,-8.0%,13.0%,1.5%,-3.2%,nt
CCOC(=O)C1(Cc2cccc(OC)c2)CCCN(C(=O)c2ccccc2C)C1 (stereo unspecified),?,26.9µM*,?,?,11.2%,nt
COC(=O)c1ccccc1NC(=S)N(Cc1ccc2c(c1)OCO2)Cc1cc2cc(OC)ccc2[nH]c1=O,-1.6%,2.3%,-5.5%,10.3µM*,-7.0%,-23.1%
COc1ccc(CCC(=O)NNC(=O)c2ccccn2)cc1OC,2.3%,-0.5%,0.5%,3.1%,1.2%,nt
COc1ccc2c(c1)-c1nc(NC(=O)c3cc(Cl)ccc3OC)sc1CC2,nt,-6.9%,nt,nt,nt,1.0%
Cc1nc(-c2ccc(F)cc2)c(CC(=O)N2CCN(S(=O)(=O)c3cccc([N+](=O)[O-])c3)CC2)s1,4.4%,5.4%,7.9%,?,-7.6%,nt
CC/C(=N/Nc1ccccc1)c1cnnc(-c2ccccc2)n1,-8.1%,0.4%,-8.1%,26.4%,?,9.4%
COC(=O)N1CCCc2cc(S(=O)(=O)N3CCN(c4ccccc4)CC3)ccc21,nt,-6.0%,nt,nt,nt,-29.8%
Cc1c(C(=O)N2CCc3ccccc32)oc2c1C(=O)CC(C)(C)C2,?,8.49µM*,24.2%,?,3.26µM*,12.6µM*
SMILES,Rab9 prom act,FLuc modulator,NPC1 prom act,ELG1 repair inh,ELG1 genotoxic,SMN2 splice enh
O=C1[C@H]2CCC=C[C@H]2[C@H](c2cccc(Br)c2)N1Cc1ccccc1,nt,nt,nt,-1.9%,-3.1%,nt
CC(C)CC(C(=O)NC(C)(C)C)N(CC1CCCO1)C(=O)c1snc(C(N)=O)c1N (stereo unspecified),10.9%,-0.2%,-5.1%,-11.8%,4.7%,-37.6%
COc1cccc(-n2c(-c3ccc(Cl)cc3)cc3c2CC(C)(C)CC3=O)c1,nt,-13.8%,nt,nt,nt,-5.9%
COc1ccccc1OCC(=O)Nc1c(C(=O)c2ccc(F)cc2)oc2ccccc12,nt,4.5%,nt,nt,nt,-5.0%
Cc1ccc(NC(=O)C(=O)NCC(c2cccnc2)N2CCc3ccccc32)cc1Cl (stereo unspecified),nt,-4.8%,nt,nt,nt,nt
Cc1cc(-c2nc3ncccc3o2)ccc1N,?,16.9µM*,?,?,?,11.2µM*
CCc1nc(Nc2ccc(OC)cc2OC)c2oc3ccccc3c2n1,-2.0%,1.6%,-5.7%,-24.4%,-0.5%,nt
COc1ccc(Sc2nc(-c3ccccn3)ncc2OC)cc1,-9.3%,-8.1%,-6.2%,14.6µM*,-6.7%,-74.3%
NC(N)=Nc1nc(CCN2C(=O)c3ccccc3C2=O)cs1,0.4%,-9.9%,-3.3%,-0.4%,3.9%,31.6µM*
CC1=NOC(=O)/C1=C\c1ccc(-c2ccc(Cl)cc2Cl)o1,-2.2%,5.36µM*,-13.3%,-16.5%,-0.1%,-7.4%
N#CCSc1ccccc1NC(=O)CN1C(=O)C(=O)N(Cc2ccccc2)C1=O,nt,nt,nt,?,5.8%,nt
Fc1ccc(Nc2nc(-c3cccnc3)cs2)cc1,?,3.01µM*,8.0%,?,?,12.6µM*
CC(=O)c1ccc(NC(=O)c2ccc3snnc3c2)cc1,3.98µM*,?,4.47µM*,?,14.6µM*,nt
CN(C)S(=O)(=O)N1CCC(c2ccc(F)cc2)C(COc2ccc3c(c2)OCO3)C1 (stereo unspecified),7.5%,-0.9%,1.5%,16.4µM*,-2.8%,-22.2%
COc1cccc(C(=O)Nc2cccc(NC(=O)c3ccccc3Cl)c2)c1,10.4%,15.1µM*,-1.3%,-9.6%,-7.9%,nt
Cc1cc(C)c2[nH]c(=O)c(CN(Cc3cccs3)C(=S)NCC3CCCO3)cc2c1 (stereo unspecified),-2.4%,-2.0%,1.3%,25.9µM*,-4.2%,-10.5%
Cc1ccnc(NC(=O)C2(c3cccs3)CCOCC2)c1,-3.3%,2.7%,-1.4%,-3.5%,1.7%,-11.7%
CCCCC(=O)OCC(=O)c1ccc(OCC)cc1,10.5%,0.849µM*,17.1%,?,4.6%,-5.4%
COc1ccc(-c2nc(-c3ccccc3OC)no2)cc1OC,?,15.1µM*,3.55µM*,?,11.0%,?
Cc1ccc2[nH]c(C(=O)N/N=C/c3ccccc3O)c(C)c2c1,-34.0%,-19.4%,-10.1%,2.31µM*,?,nt
O=C(CCCc1nc(-c2ccco2)no1)Nc1ccccc1[N+](=O)[O-],nt,7.5%,nt,nt,nt,nt
O=C(N/N=C/c1c[nH]c2ccccc12)c1cc(-c2cccc3ccccc23)n[nH]1,-0.7%,15.1µM*,-11.7%,-29.2%,-1.6%,17.7%
COc1ccc(-c2[nH]ncc2/C=N\NC(=O)c2cccs2)cc1OC,-2.7%,19µM*,1.5%,0.0%,0.9%,nt
O=C(Nc1cc2c(cc1C(=O)c1ccccc1Cl)OCCO2)c1ccc(Br)cc1,nt,-8.5%,nt,nt,nt,-1.5%
